Hits are enriched below; roughly 1.2% of the tested compounds scored in any of these assays.
PfHsp40 yeast = rescue of yeast from PfHsp40 toxicity, primary screen, S. cerevisiae, ATP luminescence; S. cerevisiae expressing PfHsp40, growth rescue; growth rescue, % at 12.5 µM; hit rate 0.68% among 340,000; AID 504582, 2011; in the data active = growth rescue above about 28%, passing the limit was not always enough;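 note: yeast W303a lacking pdr1 and pdr3 grown in galactose medium; growth measured after three days at 30 °C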
TcdB inh = TcdB glycohydrolase inhibitors, primary screen, biochemical, single point, plate reader | TcdB glycohydrolase enzymatic assay | inhibition, % at 9.99 µM | hit rate 0.24% among 350,000; in the data active = inhibition above about 10%
PrP UTR inh = inhibition of PrP 5' UTR reporter expression; cell-based PrP 5' UTR mRNA reporter, plate reader; hit rate 0.35% among 340,000; AID 488862, 2010; inhibition, % (concentration not given with the values); in the data active = inhibition above about 52%; note: 0 = median of the neutral control wells
FadD28 FP inh = inhibitors of FadD28 bisubstrate probe binding, primary screen, biochemical, fluorescence polarization, single point. inhibition, % at 12.5 µM. hit rate 0.22% among 360,000. Mycobacterium tuberculosis FadD28 fatty-acid-AMP ligase; in the data active = inhibition above about 8.5%, passing the limit was not always enough
Y pestis TopoI = Yersinia pestis topoisomerase I inhibitors, primary screen, biochemical, cleavage product accumulation, plate reader, single point. DNA topoisomerase I (Yersinia pestis CO92). Y. pestis Topo-I cleavage product accumulation. activity, % at 10 µM. hit rate 0.064% among 360,000. AID 504884, 2011; in the data active = activity above about 50%, passing the limit was not always enough
BioA inh = M. tuberculosis BioA enzyme inhibitors, primary screen, biochemical, plate reader, single point, HTS; purified M. tuberculosis BioA enzyme; inhibition, % at 9.99 µM; hit rate 0.096% among 360,000; AID 602481, 2012; in the data active = inhibition above about 40%
* = called active by the depositor.

For COCCCNC(=S)NC1CC2CCC(C1)N2Cc1ccccc1 (stereo not given) the results were PfHsp40 yeast 35*, TcdB inh 0, PrP UTR inh -7, FadD28 FP inh -1 and Y pestis TopoI 2.
O=S(=O)(Nc1ccc(-n2cccc2)cc1)c1ccc(Cl)c(Cl)c1 was read as PfHsp40 yeast 66*, TcdB inh -1, PrP UTR inh -34, FadD28 FP inh -3 and Y pestis TopoI -8.
C[C@H]1CN([C@@H](C)CO)C(=O)Cc2cc(NS(C)(=O)=O)ccc2O[C@H]1CN(C)C(=O)Nc1ccc(C(F)(F)F)cc1 was read as TcdB inh 1 and BioA inh -2.
For O=c1[nH]c(CN2CCN(c3ccccc3O)CC2)nc2scc(-c3ccccc3Cl)c12 the results were PfHsp40 yeast 29*, TcdB inh -2, PrP UTR inh -4, FadD28 FP inh 1, Y pestis TopoI 17 and BioA inh -1.
For CCCNS(=O)(=O)c1ccc(NC(=O)c2cccnc2)cc1 the results were PfHsp40 yeast -1, PrP UTR inh -13, FadD28 FP inh -2, Y pestis TopoI 6 and BioA inh 23.
For Cn1c(=O)[nH]c(=O)c2c1[nH]c(=S)n2CCCc1ccccc1 the results were PfHsp40 yeast 1, TcdB inh 12*, PrP UTR inh -91, FadD28 FP inh 0, Y pestis TopoI 2 and BioA inh -2.
`COc1cccc(S(=O)(=O)Nc2ccc3c(c2)[C@@H]2C[C@@H](CC(=O)O)O[C@@H](CO)[C@@H]2O3)c1` gave TcdB inh -1 and BioA inh -1.
For Cc1ccccc1S(=O)(=O)N1CCCc2nc(C)c(C)cc21 the results were TcdB inh 11*.
CN(CCO)c1ccc(C=NNc2ccc([N+](=O)[O-])cc2S(=O)(=O)Nc2ccccc2C(=O)O)cc1 was read as TcdB inh 0, FadD28 FP inh 32*, Y pestis TopoI 2 and BioA inh 12.
O=C1COc2ccc(S(=O)(=O)N3CCN(c4cccc(Cl)c4)CC3)cc2N1 was read as PfHsp40 yeast 53*, TcdB inh 0, PrP UTR inh -11, FadD28 FP inh -2, Y pestis TopoI 15 and BioA inh -3.
`C=CCN(CC=C)C(=S)NC(=O)c1ccc(OC)c(Br)c1` gave PfHsp40 yeast 56*, PrP UTR inh 1, FadD28 FP inh -1, Y pestis TopoI 2 and BioA inh -1.
Screening CO[C@@H]1CN(C)C(=O)c2cc(NC(=O)NC(C)C)ccc2OC[C@H](C)N(S(C)(=O)=O)C[C@H]1C returned TcdB inh -2.
`Cn1c(SCC(=O)c2cc3ccccc3o2)nnc1-c1ccccc1` gave PfHsp40 yeast 0, TcdB inh 11*, PrP UTR inh -4, FadD28 FP inh -1, Y pestis TopoI 9 and BioA inh 2.
O=C(Nc1ccccc1-c1nnn(CC(=O)N2CCOCC2)n1)c1ccccc1F was read as PfHsp40 yeast 42*, TcdB inh 1, PrP UTR inh -10, FadD28 FP inh 0 and Y pestis TopoI -2.
Screening COC(=O)c1cc2c(cc1[N+](=O)[O-])OCO2 returned PfHsp40 yeast -2, TcdB inh 2, PrP UTR inh -8, FadD28 FP inh -1 and Y pestis TopoI -11.
Screening O=C(NC[C@H]1CC[C@@H]2[C@@H](CN2Cc2ccccc2F)O1)C1CC1 returned TcdB inh 1.
Cc1cc(C)c2c(=O)n3c(nc2c1)C(Cc1ccc(O)cc1)NC(=O)c1cc2ccccc2cc1-3 (stereo not given) was read as TcdB inh 2, FadD28 FP inh -4, Y pestis TopoI 59* and BioA inh -2.
`O=C(Cn1nnc(-c2ccccc2Cl)n1)N/N=C/c1ccc2c(c1)OCO2` gave PfHsp40 yeast 60*, PrP UTR inh -9, FadD28 FP inh 0, Y pestis TopoI 25 and BioA inh 2.
`O=c1c(O)c(-c2cc(O)c(O)c(O)c2)oc2cc(O)cc(O)c12` gave PfHsp40 yeast 8, TcdB inh -14, PrP UTR inh -24, FadD28 FP inh 14*, Y pestis TopoI -21 and BioA inh 0.
CC(NC(=O)COC(=O)/C=C/c1ccc(Cl)cc1)c1ccccc1 (stereo not given) was read as PfHsp40 yeast 32*, TcdB inh 0, PrP UTR inh -13, FadD28 FP inh -1, Y pestis TopoI 16 and BioA inh 0.
`CC(C)NC(=O)N(C)C[C@@H]1OCCCC[C@H](C)Oc2ccc(N(C)C)cc2C(=O)N([C@H](C)CO)C[C@H]1C` gave TcdB inh -8 and BioA inh 0.
`N#CC1(NC(=O)COC(=O)C2=COCCO2)CCCCC1` gave PfHsp40 yeast 0, TcdB inh 0, PrP UTR inh -21, FadD28 FP inh 18*, Y pestis TopoI 5 and BioA inh 2.
Screening CCOC(=O)C(C)Oc1cccc2c(=O)n(CC(=O)NCCc3ccccc3)ccc12 (stereo not given) returned PfHsp40 yeast -1, TcdB inh -1, PrP UTR inh -70, FadD28 FP inh -1 and Y pestis TopoI 13.
For O=C(C[C@@H]1C=C[C@@H](NC(=O)C2CC2)[C@H](CO)O1)NCc1ccncc1 the results were TcdB inh 0 and BioA inh -4.
For COc1cccc(NC(=O)N[C@@H]2CC[C@H](CC(=O)N3CCCCC3)O[C@@H]2CO)c1 the results were TcdB inh 2 and BioA inh 0.
`O=C(NN=C(c1ccccc1)c1ccccn1)c1ccccc1` gave PfHsp40 yeast 44*, TcdB inh -8, PrP UTR inh 11, FadD28 FP inh -4 and Y pestis TopoI 14.
`CCCNC(=O)N1C[C@@H](C)[C@@H](OC)CN(C)C(=O)c2ccc(NS(C)(=O)=O)cc2OC[C@H]1C` gave TcdB inh -1 and BioA inh -2.
Screening O=C(NNc1ccc(-c2csnn2)cc1)c1ccccc1C(F)(F)F returned PfHsp40 yeast 1, TcdB inh 12*, PrP UTR inh -13, FadD28 FP inh -3, Y pestis TopoI -3 and BioA inh 8.
`CCS(=O)(=O)c1ccc2oc(Nc3ccc(C(C)(C)C)cc3)nc2c1` gave PfHsp40 yeast 2, TcdB inh 12*, PrP UTR inh -16, FadD28 FP inh -3, Y pestis TopoI -3 and BioA inh 0.
COCC(=O)Nc1ccc2c(c1)[C@@H]1C[C@H](CC(=O)NCc3ccccn3)O[C@H](CO)[C@@H]1O2 was read as TcdB inh -3 and BioA inh 0.

Screens (PubChem BioAssay)
